The full list was thinned out, with the strongest signals kept by preference.
Key:
Experiment in all cases: glycan array binding signal (z-score within array); higher = stronger binding
Conditions in all cases: glycan notation: IUPAC condensed, linker removed
[1] = molecular target: Fuc(a1-2)Gal(b1-4)Fuc(a1-3)]GlcNAc(b1-2)Man(a1-3)[Fuc(a1-2)Gal(b1-4)[Fuc(a1-3)]GlcNAc(b1-2)Man(a1-6)]Man(b1-4)GlcNAc(b1-4)GlcNAc
Method in brief: (§1)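 Columns mapping to the same glycan were averaged after glycan names were converted to IUPAC-condensed notation. The data come from 3228 arrays in the Consortium for Functional Glycomics database, limited to those with an available protein sequence. Binding is reported as a within-array Z-score averaged across arrays of one protein sequence and across linkers.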

[2] = molecular target: Fuc(a1-2)Gal(b1-4)GlcNAc(b1-2)Man(a1-3)[Fuc(a1-2)Gal(b1-4)GlcNAc(b1-2)Man(a1-6)]Man(b1-4)GlcNAc(b1-4)[Fuc(a1-6)]GlcNAc
Method in brief: as §1

[3] = molecular target: Fuc(a1-2)Gal(b1-4)[Fuc(a1-3)]GlcNAc(b1-2)[Fuc(a1-2)Gal(b1-4)[Fuc(a1-3)]GlcNAc(b1-4)]Man(a1-3)[Fuc(a1-2)Gal(b1-4)[Fuc(a1-3)]GlcNAc(b1-2)Man(a1-6)]Man(b1-4)GlcNAc(b1-4)GlcNAc
Method in brief: as §1

[4] = molecular target: Fuc(a1-2)Gal(b1-4)[Fuc(a1-3)]GlcNAc(b1-3)Gal(b1-4)[Fuc(a1-3)]GlcNAc(b1-3)Gal(b1-4)[Fuc(a1-3)]GlcNAc
Method in brief: as §1

[5] = molecular target: Fuc(a1-2)Gal(b1-4)[Fuc(a1-3)]GlcNAc(b1-3)GalNAc
Method in brief: as §1

[6] = molecular target: Fuc(a1-2)Gal3S(b1-4)GlcNAc
Method in brief: as §1

[7] = molecular target: Fuc(a1-2)[Gal(a1-3)]Gal(b1-3)GalNAc
Method in brief: as §1

[8] = molecular target: Fuc(a1-2)[Gal(a1-3)]Gal(b1-3)GlcNAc(b1-2)Man(a1-3)[Fuc(a1-2)[Gal(a1-3)]Gal(b1-3)GlcNAc(b1-2)Man(a1-6)]Man(b1-4)GlcNAc(b1-4)[Fuc(a1-6)]GlcNAc
Method in brief: as §1

[9] = molecular target: Fuc(a1-2)[Gal(a1-3)]Gal(b1-4)GlcNAc
Method in brief: as §1

[10] = molecular target: Fuc(a1-2)[Gal(a1-4)]Gal(b1-4)GlcNAc
Method in brief: as §1

[11] = molecular target: Fuc(a1-2)[GalNAc(a1-3)]Gal(b1-4)GlcNAc(b1-3)Gal(b1-4)GlcNAc(b1-3)Gal(b1-4)GlcNAc
Method in brief: as §1

[12] = molecular target: Gal(b1-3)GalNAc(b1-4)[Neu5Ac(a2-3)]Gal(b1-4)Glc
Method in brief: as §1

[13] = molecular target: Gal(b1-3)[Neu5Ac(b2-6)]GalNAc
Method in brief: as §1

[14] = molecular target: Gal(b1-4)GlcNAc(b1-2)Man(a1-3)[Gal(b1-4)GlcNAc(b1-2)Man(a1-6)][GlcNAc(b1-4)]Man(b1-4)GlcNAc(b1-4)[Fuc(a1-6)]GlcNAc
Method in brief: as §1

[15] = molecular target: Gal(b1-4)GlcNAc(b1-3)Gal(b1-4)GlcNAc(b1-2)Man(a1-3)[Gal(b1-4)GlcNAc(b1-3)Gal(b1-4)GlcNAc(b1-2)Man(a1-6)]Man(b1-4)GlcNAc(b1-4)GlcNAc
Method in brief: as §1

[16] = molecular target: Gal(b1-4)GlcNAc(b1-3)Gal(b1-4)GlcNAc(b1-2)Man(a1-3)[Gal(b1-4)GlcNAc(b1-3)Gal(b1-4)GlcNAc(b1-2)Man(a1-6)]Man(b1-4)GlcNAc(b1-4)[Fuc(a1-6)]GlcNAc
Method in brief: as §1

Gal3S(b1-3)GalNAc = molecular target: Gal3S(b1-3)GalNAc
Method in brief: as §1

[17] = molecular target: Gal3S(b1-3)[Fuc(a1-4)]GlcNAc
Method in brief: as §1

Gal6S(b1-3)GlcNAc6S = molecular target: Gal6S(b1-3)GlcNAc6S
Method in brief: as §1

Gal6S(b1-4)Glc = molecular target: Gal6S(b1-4)Glc
Method in brief: as §1

GalNAc3S(b1-4)GlcNAc3S = molecular target: GalNAc3S(b1-4)GlcNAc3S
Method in brief: as §1

Glc(b1-4)Glc = molecular target: Glc(b1-4)Glc
Method in brief: as §1

[18] = molecular target: GlcNAc(a1-4)Gal(b1-3)GlcNAc
Method in brief: as §1

[19] = molecular target: GlcNAc(a1-4)Gal(b1-4)GlcNAc(b1-3)Gal(b1-4)Glc
Method in brief: as §1

[20] = molecular target: GlcNAc(b1-2)[GlcNAc(b1-4)]Man(a1-3)[GlcNAc(b1-4)][GlcNAc(b1-2)[GlcNAc(b1-6)]Man(a1-6)]Man(b1-4)GlcNAc(b1-4)[Fuc(a1-6)]GlcNAc
Method in brief: as §1

[21] = molecular target: GlcNAc(b1-3)Gal(b1-4)GlcNAc(b1-2)Man(a1-3)[GlcNAc(b1-3)Gal(b1-4)GlcNAc(b1-2)Man(a1-6)]Man(b1-4)GlcNAc(b1-4)GlcNAc
Method in brief: as §1

[22] = molecular target: GlcNAc(b1-3)Gal(b1-4)GlcNAc(b1-3)Gal(b1-4)GlcNAc(b1-2)Man(a1-3)[GlcNAc(b1-3)Gal(b1-4)GlcNAc(b1-3)Gal(b1-4)GlcNAc(b1-2)Man(a1-6)]Man(b1-4)GlcNAc(b1-4)GlcNAc
Method in brief: as §1

[23] = molecular target: GlcNAc(b1-3)Gal(b1-4)GlcNAc(b1-3)Gal(b1-4)GlcNAc(b1-3)Gal(b1-4)GlcNAc(b1-2)[GlcNAc(b1-3)Gal(b1-4)GlcNAc(b1-3)Gal(b1-4)GlcNAc(b1-3)Gal(b1-4)GlcNAc(b1-6)]Man(a1-6)[GlcNAc(b1-3)Gal(b1-4)GlcNAc(b1-3)Gal(b1-4)GlcNAc(b1-3)Gal(b1-4)GlcNAc(b1-2)Man(a1-3)]Man(b1-4)GlcNAc(b1-4)[Fuc(a1-6)]GlcNAc
Method in brief: as §1

[24] = molecular target: GlcNAc(b1-4)[GlcNAc(b1-6)]GalNAc
Method in brief: as §1

[25] = molecular target: Man(a1-3)[Man(a1-6)]Man(b1-4)GlcNAc(b1-4)GlcNAc
Method in brief: as §1

[26] = molecular target: Neu5Ac(a2-3)Gal(b1-3)GalNAc(b1-4)[Neu5Ac(a2-3)]Gal(b1-4)Glc
Method in brief: as §1

[27] = molecular target: Neu5Ac(a2-3)Gal(b1-3)GalNAc6S
Method in brief: as §1

[28] = molecular target: Neu5Ac(a2-3)Gal(b1-3)GlcNAc(b1-2)Man(a1-3)[Neu5Ac(a2-3)Gal(b1-3)GlcNAc(b1-2)Man(a1-6)]Man(b1-4)GlcNAc(b1-4)GlcNAc
Method in brief: as §1

[29] = molecular target: Neu5Ac(a2-3)Gal(b1-3)[GlcNAc(b1-6)]GalNAc
Method in brief: as §1

[30] = molecular target: Neu5Ac(a2-3)Gal(b1-4)GlcNAc(b1-2)Man
Method in brief: as §1

[31] = molecular target: Neu5Ac(a2-3)Gal(b1-4)GlcNAc(b1-3)Gal(b1-4)GlcNAc(b1-3)Gal(b1-4)GlcNAc(b1-2)Man(a1-3)[Neu5Ac(a2-3)Gal(b1-4)GlcNAc(b1-3)Gal(b1-4)GlcNAc(b1-3)Gal(b1-4)GlcNAc(b1-2)Man(a1-6)]GalNAc
Method in brief: as §1

[32] = molecular target: Neu5Ac(a2-3)Gal(b1-4)GlcNAc(b1-3)Gal(b1-4)GlcNAc(b1-3)GalNAc
Method in brief: as §1

[33] = molecular target: Neu5Ac(a2-3)Gal(b1-4)GlcNAc(b1-3)Gal(b1-4)[Fuc(a1-3)]GlcNAc
Method in brief: as §1

[34] = molecular target: Neu5Ac(a2-3)Gal(b1-4)[Fuc(a1-3)]GlcNAc(b1-2)Man
Method in brief: as §1

[35] = molecular target: Neu5Ac(a2-6)Gal(b1-4)GlcNAc(b1-2)Man(a1-3)[Neu5Ac(a2-3)Gal(b1-4)GlcNAc(b1-2)Man(a1-6)]Man(b1-4)GlcNAc(b1-4)GlcNAc
Method in brief: as §1

[36] = molecular target: Neu5Ac(a2-6)Gal(b1-4)GlcNAc(b1-2)Man(a1-3)[Neu5Ac(a2-6)Gal(b1-4)GlcNAc(b1-2)Man(a1-6)]Man(b1-4)GlcNAc(b1-4)GlcNAc
Method in brief: as §1

[37] = molecular target: Neu5Ac(a2-6)Gal(b1-4)GlcNAc(b1-2)Man(a1-6)[GlcNAc(b1-2)Man(a1-3)]Man(b1-4)GlcNAc(b1-4)GlcNAc
Method in brief: as §1

[38] = molecular target: Neu5Ac(a2-6)Gal(b1-4)GlcNAc(b1-3)Gal(b1-4)GlcNAc(b1-2)Man(a1-3)[Neu5Ac(a2-6)Gal(b1-4)GlcNAc(b1-3)Gal(b1-4)GlcNAc(b1-2)Man(a1-6)]GalNAc
Method in brief: as §1

[39] = molecular target: Neu5Ac(a2-6)Gal(b1-4)GlcNAc(b1-3)Gal(b1-4)GlcNAc(b1-3)[Neu5Ac(a2-6)Gal(b1-4)GlcNAc(b1-3)Gal(b1-4)GlcNAc(b1-6)]GalNAc
Method in brief: as §1

Neu5Ac(a2-6)GalNAc = molecular target: Neu5Ac(a2-6)GalNAc
Method in brief: as §1

[40] = molecular target: Neu5Ac(a2-6)GalNAc(b1-4)GlcNAc
Method in brief: as §1

[41] = molecular target: Neu5Ac(a2-8)Neu5Ac(a2-3)Gal(b1-4)Glc
Method in brief: as §1

[42] = molecular target: Neu5Ac(a2-8)Neu5Ac(a2-3)[GalNAc(b1-4)]Gal(b1-4)Glc
Method in brief: as §1

B1: RsaA-N-term (Caulobacter crescentus), P35828 (protein)
chain: MAYTTAQLVTAYTNANLGKAPDAATTLTLDAYATQTQTGGLSDAAALTNTLKLVNSTTAVAIQTYQFFTGVAPSAAGLDFLVDSTTNTNDLNDAYYSKFAQENRFINFSINLATGAGAGATAFAAAYTGVSYAQTVATAYDKIIGNAVATAAGVDVAAAVAFLSRQANIDYLTAFVRANTPFTAAADIDLAVKAALIGTILNAATVSGIGGYATATAAMINDLSDGALSTDNAAGVNLFTAYPSSGVSGSTLSLTTGTDTLTGTANNDTFVAGEVAGDGSGWSHPQFEKGG
- glycan array binding signal (z-score) [1]: 5.97
- glycan array binding signal (z-score) [2]: 7.05
- glycan array binding signal (z-score) [3]: 2.4
- glycan array binding signal (z-score) [4]: -1.26
- glycan array binding signal (z-score) [5]: -0.298
- glycan array binding signal (z-score) [6]: -0.243
- glycan array binding signal (z-score) [7]: -0.328
- glycan array binding signal (z-score) [8]: -0.025
- glycan array binding signal (z-score) [9]: 1.14
- glycan array binding signal (z-score) [10]: -0.479
- glycan array binding signal (z-score) [11]: 0.016
- glycan array binding signal (z-score) [12]: -0.359
- glycan array binding signal (z-score) [13]: 0.215
- glycan array binding signal (z-score) [14]: -0.708
- glycan array binding signal (z-score) [15]: 3.15
- glycan array binding signal (z-score) [16]: 2.39
- glycan array binding signal (z-score) (Gal3S(b1-3)GalNAc): 1.7
- glycan array binding signal (z-score) [17]: -0.524
- glycan array binding signal (z-score) (Gal6S(b1-3)GlcNAc6S): 3.01
- glycan array binding signal (z-score) (Gal6S(b1-4)Glc): -0.512
- glycan array binding signal (z-score) (GalNAc3S(b1-4)GlcNAc3S): 0.081
- glycan array binding signal (z-score) (Glc(b1-4)Glc): -0.512
- glycan array binding signal (z-score) [18]: 0.008
- glycan array binding signal (z-score) [19]: -0.491
- glycan array binding signal (z-score) [20]: 0.317
- glycan array binding signal (z-score) [21]: 2.18
- glycan array binding signal (z-score) [22]: 2.59
- glycan array binding signal (z-score) [23]: 0.217
- glycan array binding signal (z-score) [24]: -0.221
- glycan array binding signal (z-score) [25]: 0.174
- glycan array binding signal (z-score) [26]: -1.29
- glycan array binding signal (z-score) [27]: 0.427
- glycan array binding signal (z-score) [28]: 7.19
- glycan array binding signal (z-score) [29]: -1.21
- glycan array binding signal (z-score) [30]: 2.51
- glycan array binding signal (z-score) [31]: -0.725
- glycan array binding signal (z-score) [32]: -1.2
- glycan array binding signal (z-score) [33]: -0.112
- glycan array binding signal (z-score) [34]: 0.103
- glycan array binding signal (z-score) [35]: 2.79
- glycan array binding signal (z-score) [36]: 0.398
- glycan array binding signal (z-score) [37]: 0.365
- glycan array binding signal (z-score) [38]: -1.33
- glycan array binding signal (z-score) [39]: -0.68
- glycan array binding signal (z-score) (Neu5Ac(a2-6)GalNAc): 2.17
- glycan array binding signal (z-score) [40]: -0.593
- glycan array binding signal (z-score) [41]: -0.815
- glycan array binding signal (z-score) [42]: -0.001

Reference: the supplement of paper PMC8728848
